Source: PubChem BioAssay (NCATS)
Results filed as inconclusive are left out. Activity calls are given as the source filed them. Calls follow the shape of the dose curve; as a rule, active = well fitted inhibition curve with a large enough effect; inconclusive = small, poorly fitted or top-dose-only effect; inactive = no such curve, though single readings can be large or run the other way.

Experiment: Primary qHTS for small molecule stabilizers of the endoplasmic reticulum resident proteome: Secreted ER Calcium Modulated Protein (SERCaMP) assay (AID 1508630)
Conditions: SH-SY5Y GLuc-SERCaMP (Gaussia luciferase released on ER calcium loss) secretion, thapsigargin, luminescence; series mostly up to 38.4 µM
Source text: Assay Provider: Brandon K. Harvey Ph.D.
National Institute on Drug Abuse, National Institutes of Health, Baltimore, MD
Endoplasmic reticulum (ER) dysregulation is associated with human pathologies including neurodegenerative, cardiovascular, muscular, and diabetic conditions. Maintenance of ER calcium is critical for functions of the ER and its depletion can lead to loss of ER resident proteins, in a process termed exodosis. Therapeutic compounds capable of attenuating the redistribution of ER proteins under pathological conditions may slow or stop disease progression. To identify such compounds, we performed a quantitative high-throughput screen (qHTS) using the SERCaMP assay, which monitors secretion of ER resident proteins triggered by calcium depletion.
SERCaMP was initially developed as a reporter of ER calcium homeostasis using a Gaussia luciferase with a modified signal peptide and carboxy-terminus (GLuc-SERCaMP), modifications that confer secretion of the reporter in response to ER calcium depletion (Henderson et al., 2014). The assay was used to screen 9,501 compounds, including a collection of drugs approved by the FDA (US), EMA (EU), NHI (Japan), and HC (Canada) regulatory agencies (Huang et al., 2011). Since the SERCaMP reporter reflects the exodosis phenomenon (Trychta et al., 2018a), compounds identified in the screen have the potential to prevent exodosis by different mechanisms such as stabilizing ER calcium or augmenting ERS retrieval.
1. Henderson, M.J., Wires, E.S., Trychta, K.A., Richie, C.T., and Harvey, B.K. (2014). SERCaMP: a carboxy-terminal protein modification that enables monitoring of ER calcium homeostasis. Mol Biol Cell 25, 2828-2839.
2. Huang, R., Southall, N., Wang, Y., Yasgar, A., Shinn, P., Jadhav, A., Nguyen, D.T., and Austin, C.P. (2011). The NCGC pharmaceutical collection: a comprehensive resource of clinically approved drugs enabling repurposing and chemical genomics. Sci Transl Med 3, 80ps16.
3. Trychta, K.A., Back, S., Henderson, M.J., and Harvey, B.K. (2018a). KDEL Receptors Are Differentially Regulated to Maintain the ER Proteome under Calcium Deficiency. Cell Rep 25, 1829-1840 e1826.
SEQUENCE No. (1, 2, 3, etc.); […] (e.g., Cells, Incubation, Reagent, etc.); VALUE and DESCRIPTION.
1; Reagent; 5 uL; 1000 SH-SY5Y cells per wells
3; Compound; 23 nL; Control inhibitor / compound library
5; Reagent; 100 nM; Thapsigargin
7; Reagent; 1 uL; 0.5x coelenterazine
8; Detection; Luminescence; ViewLux imaging system
NOTES (numbers refer to sequence above)
1; SH-SY5Y human neuroblastoma cells stably expressing GLuc-SERCaMP (SH-SY5Y-GLuc-ASARTDL) cells were seeded in 1,536 well white tissue culture treated plates (Corning, Cat# 7464) in DMEM-high glucose-sodium pyruvate (ThermoFisher Scientific, Cat #10569) supplemented with 10% bovine growth serum (Hyclone), 10 U/ml penicillin (Gibco), 10 ug/ml streptomycin (Gibco), and 20 mM HEPES.
2; Assay plates were incubated for 5 hour at 37C in a humidified incubator containing 5% CO2.
3; qHTS libraries (23 nl, final concentrations of 1.53 uM, 7.67 uM, 38.3 uM) or controls (neutral control: DMSO, positive control: dantrolene) were added using a Kalypsis pin-tool Robotic System equipped with 1536 pinheads.
4; Cells were then incubated for 16 hours at 37C, 5% CO2.
5; Thapsigargin was added at 100 nM to deplete ER calcium stores.
6; Cells were incubated for 4 hour (37 °C, 5% CO2)
7; Gaussia luciferase in the medium was measured by adding 1 ul of 0.5x coelenterazine (final concentration 0.07x) prepared in Gaussia Luciferase Glow Assay Buffer (Pierce), without addition of the Cell Lysis Buffer Reagent.
8; Luminescence was measured using a ViewLux […] CCD imaging system (Perkin Elmer) equipped with clear filters. […] The same controls were also used for the calculation of the Z' factor, a measure of assay quality control, as previously described (Zhang et al., 1999). […]

Compound | outcome
CC(C)CN1CC2(CCN(C(=O)Oc3ccccc3)CC2)C1 | inactive
CC(C)CN1CCCC2(CCN(C(=O)Oc3ccccc3)CC2)C1 | inactive
O=C(Oc1ccccc1)N1CCC2(CC1)CCN(C(c1ccccc1)c1ccccc1)CC2 | inactive
Cc1noc(C)c1C(=O)N1CCC[C@@]2(CCN(CC(C)C)C2)C1 | inactive
CN1CCCC2(CCN(C(=O)c3ccncc3)CC2)C1 | inactive
O=C(c1ccncc1)N1CCC2(CC1)CN(Cc1ccccc1)C2 | inactive
CC(=O)O[C@@H]1C[C@@]2(C)C(c3ccoc3)C[C@H]3O[C@]32[C@]2(C)C(=O)C(O)=C3C(C)(C)C(=O)C=C[C@]3(C)C12 (stereo not given in full) | inactive
CN1CCCC2(CCN(C(=O)c3ccco3)CC2)C1 | inactive
CC(n1cc(C[C@H](N)C(=O)O)c2ccccc21)n1cc(C[C@H](N)C(=O)O)c2ccccc21 | inactive
c1ccc(N2CC[C@@]3(CCCNC3)C2)nc1 | inactive
Clc1ccccc1-c1cncnc1NCCc1cnc[nH]1 | inactive
N#Cc1ccc(CN2CC[C@@]3(CCCN(C(=O)Oc4ccccc4)C3)C2)cc1 | inactive
COC(=O)N1CCC2(CCCN(C)C2)CC1 | inactive
O=C(Oc1ccccc1)N1CCC2(CCN(Cc3ccccc3)CC2)CC1 | inactive
COc1ccc(NC(=O)N2CC3(CCN(C(=O)Oc4ccccc4)CC3)C2)cc1 | inactive
c1ccc(CN2CCCC3(CCNCC3)C2)cc1 | inactive
CC[C@]12CCCN3CCC4(c5ccccc5NC4C(C(=O)O)C1)C32 (stereo not given in full) | inactive
O=C(c1ccco1)N1CCC2(CC1)CN(Cc1ccncc1)C2 | inactive
O=C(Nc1ccccc1)N1CCC2(CC1)CCN(C(=O)Oc1ccccc1)CC2 | inactive
CS(=O)(=O)N1CCC2(CC1)CN(Cc1ccncc1)C2 | inactive

Compound | outcome
C[C@@H]1C[C@@H](O)[C@@]2(O)[C@]13CC(=O)OC[C@]2(C)[C@@](C)(O)C(=O)C3 | inactive
c1ccc(CN2CCC3(CCNCC3)CC2)cc1 | inactive
O=C(Oc1ccccc1)N1CCC[C@@]2(CCN(Cc3ccccc3)C2)C1 | inactive
c1ccc(N2CC3(CCNCC3)C2)cc1 | inactive
CC(C)CN1CCC2(CC1)CCN(C(=O)Oc1ccccc1)CC2 | inactive
CC(C)NC(=O)N1CC[C@@]2(CCCNC2)C1 | inactive
CN1CCN(c2ncc3ncc(=O)n(C)c3n2)CC1 | inactive
O=C(Nc1cccc(F)c1)N1CCCC2(CCN(C(=O)Oc3ccccc3)CC2)C1 | inactive
O=C(Oc1ccccc1)N1CCC2(CC1)CN(Cc1ccncc1)C2 | inactive
c1cc(CN2CC3(CCNCC3)C2)ccn1 | inactive
COc1cc2occc2c2oc(=O)ccc12 | inactive
CN1CCCCC1c1ccc(-c2cccnc2)nc1 (stereo not given) | inactive
CN1CCCC2(CCN(C(=O)Oc3ccccc3)CC2)C1 | inactive
O=C(Nc1ccccc1)N1CC[C@@]2(CCCN(C(=O)Oc3ccccc3)C2)C1 | inactive
O=C(Oc1ccccc1)N1CCC[C@@]2(CCN(Cc3cc(C(F)(F)F)cc(C(F)(F)F)c3)C2)C1 | inactive
C[C@@H]1O[C@@H](O[C@H]2CC[C@]3(C=O)C4CC[C@]5(C)[C@@H](C6=CC(=O)OC6)CC[C@]5(O)[C@@H]4CC[C@]3(O)C2)[C@H](O)[C@H](O)[C@H]1O (stereo not given in full) | inactive
CN1CC[C@@]2(CCCN(C(=O)Oc3ccccc3)C2)C1 | inactive
O=C(CN1CCCCC1c1cccnc1)c1ccccc1 (stereo not given) | inactive
CC(C)CN1CC[C@@]2(CCCN(C(=O)c3ccncc3)C2)C1 | inactive
O=C1/C(=C\c2ccccc2)C[C@@]2(O)[C@H]3Cc4ccc(O)c5c4[C@@]2(CCN3CC2CC2)[C@H]1O5 | inactive
